# Test results: PubChem BioAssay (NCATS)
# Results filed as inconclusive are left out. Active and inactive are the calls of the source. Calls come from the whole dose curve; as a rule, active = well fitted cell-killing curve with a large enough effect; inconclusive = small, poorly fitted or top-dose-only effect, or effect the other way; inactive = no such curve, though single readings can be large or run the other way. Starred links: 1 amine or outer side, 2 acyl side, 3 side chain; linkers in the order of their positions; H or OH if unused. Positions of bridges follow the written chain, without caps; N, C: chain ends. Non-standard residues stand in square brackets, D forms with d. Residues, ends and D or L forms follow the SMILES beside them. Chains are numbered I, II in the order given. Actinocin(9to1) = Cc1c2oc3c(C)ccc(C(=O)[*:1])c3nc-2c(C(=O)[*:2])c(N)c1=O; NMeV = CN[CH](C(=O)O)C(C)C; Sar = CNCC(=O)O
# Tests used:
# [1] = Quantitative High-Throughput drug screen in 47 multiple myeloma cell lines against the NCATS MIPE library collection: KMS11_JCRBsus cell viability assay (AID 1919873); note: nearly all actives have a fitted effect of over 50% in size
# Outline: (§1)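 Cells were exposed to library compounds for 48 hours, after which ATP was measured by CellTiter-Glo. Signal was taken as median relative luminescence units.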
# [2] = Quantitative High-Throughput drug screen in 47 multiple myeloma cell lines against the NCATS MIPE library collection: KMS28BM_JCRB cell viability assay (AID 1919874); note: nearly all actives have a fitted effect of over 35% in size
# Outline: as §1
# Potency is the fitted concentration of half-maximal effect.
SMILES,Potency [1],Potency [2]
COc1ccc2c(c1OC)C(=O)OC2[C@H]1c2c(cc3c(c2OC)OCO3)CCN1C (stereo not given in full),26.4 nM (active),20.9 nM (active)
CC(=O)N1CCN(c2ccc(OCc3nn(C)c(C)c3-c3cccc4c(CCCOc5cccc6ccccc56)c(C(=O)O)n(Cc5cccnc5)c34)cc2)CC1,105 nM (active),23.5 nM (active)
CN1[C@H]2CC(OC(=O)[C@@H](CO)c3ccccc3)C[C@H]1[C@H]1O[C@H]12 (stereo not given in full),inactive,inactive
CC(C)NC[C@@H](C(=O)N1CCN(c2ncnc3c2[C@H](C)C[C@H]3O)CC1)c1ccc(Cl)cc1,4690 nM (active),2960 nM (active)
NC(=O)Nc1sc(-c2ccc(F)cc2)cc1C(N)=O,4690 nM (active),4690 nM (active)
O=C1NC(O)CCN1[C@@H]1O[C@H](CO)[C@H](O)[C@H]1O (stereo not given in full),inactive,inactive
C[C@H](NC(=O)[C@@H](O)c1cc(F)cc(F)c1)C(=O)N[C@@H]1C(=O)N(C)c2ccccc2-c2ccccc21,1870 nM (active),inactive
COc1cc(CCc2cc(NC(=O)c3ccc(N4C[C@@H](C)N[C@@H](C)C4)cc3)n[nH]2)cc(OC)c1,4690 nM (active),16600 nM (active)
N#Cc1cc(NC(=O)Nc2nnc(-c3ccncc3)s2)ccc1-c1cn[nH]c1,inactive,inactive
O=C(c1ccc(F)cc1)N1CCC[C@H](c2nc(-c3ccc(F)cc3)no2)C1,inactive,inactive
Cc1cn([C@@H]2O[C@H](CO)[C@@H](O)[C@H]2F)c(=O)[nH]c1=O,inactive,inactive
COc1cc([C@@H]2c3cc4c(cc3[C@H](O)[C@H]3COC(=O)[C@@H]23)OCO4)cc(OC)c1OC,29.6 nM (active),41.8 nM (active)
C#CCC(Cc1cnc2nc(N)nc(N)c2n1)c1ccc(C(=O)N[C@@H](CCC(=O)O)C(=O)O)cc1 (stereo not given in full),93.5 nM (active),33.2 nM (active)
CC(=CC(=O)Nc1ccccc1C(=O)O)c1ccc2ccccc2c1,inactive,inactive
Cn1cc(C[C@@H](N)C(=O)O)c2ccccc21,inactive,inactive
COc1cc(OC)cc(-c2ccc3ncc4ccc(=O)n(-c5ccc(N6CCNCC6)c(C(F)(F)F)c5)c4c3c2)c1,2640 nM (active),4690 nM (active)
CC(C)OC(=O)[C@H](C)N[P@](=O)(OC[C@H]1O[C@@H](n2ccc(=O)[nH]c2=O)[C@](C)(F)[C@H]1O)Oc1ccccc1,inactive,inactive
CC(=O)NCC(=O)N1[C@H]2CC[C@H]1c1cc(Nc3ncc(C(F)(F)F)c(NC4CCC4)n3)ccc12,66.2 nM (active),3320 nM (active)
O=C(O)[C@H](CC(=O)N1C[C@@H]2CCCC[C@H]2C1)Cc1ccccc1,inactive,inactive
CN(C)c1ccc2cc(C(=O)N[C@@H](CCCN=C(N)CCl)C(=O)NCc3ccccc3)ccc2c1,7430 nM (active),7430 nM (active)
CC(C)(O)Cn1c(NC(=O)c2ccc(-c3cn[nH]c3)s2)nc2cc(CN3CCOCC3)ccc21,743 nM (active),743 nM (active)
NC(=NCCCCCCN=C(N)N=C(N)Nc1ccc(Cl)cc1)N=C(N)Nc1ccc(Cl)cc1,14800 nM (active),18700 nM (active)
CC(C)Oc1ccc(C(=O)N[C@H](CNC(=O)CN(C)C)Cc2ccc(-c3cn4cccc([C@H](C)O)c4n3)cc2)cc1Cl,132 nM (active),1660 nM (active)
COC1=C2C[C@@H](C)C[C@H](OC)[C@@H](O)[C@@H](C)C=C(C)[C@H](OC(N)=O)[C@@H](OC)C=CC=C(C)C(=O)NC(=CC1=O)C2=O,83.3 nM (active),93.5 nM (active)
CCS(=O)(=O)Nc1ccc2[nH]c(O)c(C(=Nc3ccc(CN4CCCCC4)cc3)c3ccccc3)c2c1,166 nM (active),132 nM (active)
O=C(C=Cc1ccc(CN(CCO)CCc2c[nH]c3ccccc23)cc1)NO,52.6 nM (active),52.6 nM (active)
Cc1ncc(-c2ccnc(Nc3ccc(S(C)(=O)=O)cc3)n2)n1C(C)C,2090 nM (active),4690 nM (active)
Cc1cc(O)c2c(c1)C(=O)c1cccc(O)c1C2=O,inactive,inactive

SMILES,Potency [1],Potency [2]
CCCCCCCCCCCCc1ccc(S(=O)(=O)Nc2nncs2)cc1,inactive,inactive
C[C@H](NCc1ccc2c(c1)nc(NC(=O)c1ccc(-c3cn[nH]c3)s1)n2CCc1ccccc1)C(C)(C)C,590 nM (active),833 nM (active)
CC(=O)O[C@]1(C(C)=O)CC[C@H]2[C@@H]3C=C(C)C4=CC(=O)CC[C@]4(C)[C@@H]3CC[C@@]21C,inactive,inactive
C[C@H](NC(=O)C(C#N)=Cc1cccc(Br)n1)c1ccccc1,5260 nM (active),7430 nM (active)
CC(=O)O[C@@]12CO[C@H]1C[C@H](O)[C@@]1(C)C(=O)[C@H](O)C3=C(C)[C@@H](OC(=O)C(O)[C@@H](NC(=O)OC(C)(C)C)c4ccccc4)C[C@@](O)([C@@H](OC(=O)c4ccccc4)[C@@H]21)C3(C)C (stereo not given in full),inactive,inactive
C=CCNC1=C2C[C@@H](C)C[C@H](OC)[C@@H](O)[C@@H](C)C=C(C)[C@H](OC(N)=O)[C@@H](OC)C=CC=C(C)C(=O)NC(=CC1=O)C2=O,59 nM (active),662 nM (active)
C[C@@H]1C(=O)O[C@H]2CC34[C@H]5C[C@@H](C(C)(C)C)C36[C@H](OC(=O)[C@@H]6O)O[C@@]4(C(=O)O5)[C@]21O (stereo not given in full),inactive,inactive
COc1cc(C(C)C)c(Oc2cnc(NC(CO)CO)nc2N)cc1I,inactive,inactive
CN[C@H](CC(C)C)C(=O)N[C@H]1C(=O)N[C@@H](CC(N)=O)C(=O)N[C@@H]2C(=O)N[C@H]3C(=O)N[C@H](C(=O)N[C@H](C(=O)O)c4cc(O)cc(O)c4-c4cc3ccc4O)[C@H](O)c3ccc(c(Cl)c3)Oc3cc2cc(c3O[C@@H]2O[C@H](CO)[C@@H](O)[C@H](O)[C@@H]2O[C@H]2C[C@](C)(N)[C@H](O)[C@H](C)O2)Oc2ccc(cc2Cl)[C@H]1O,inactive,inactive
COc1cc(C[C@@H](CO)[C@H](CO)Cc2ccc(O)c(OC)c2)ccc1O,inactive,inactive
COC[C@H](NC(=O)c1cnc(C)s1)C(=O)N[C@@H](COC)C(=O)N[C@@H](Cc1ccccc1)C(=O)[C@@]1(C)CO1,18.7 nM (active),41.8 nM (active)
COc1ccc(S(=O)(=O)Nc2cccnc2Nc2ccc(O)cc2)cc1,41.8 nM (active),33.2 nM (active)
C=CC(=O)N1CCc2ccc(-n3c(=O)ccc4cnc5ccc(-c6cnn(C)c6)cc5c43)cc21,418 nM (active),2960 nM (active)
COc1cc(C)c(Sc2cnc(NC(=O)c3ccc(CNC(C)C(C)(C)C)cc3)s2)cc1C(=O)N1CCN(C(C)=O)CC1 (stereo not given),5900 nM (active),13200 nM (active)
CC(=O)N[C@H]1[C@@H]([C@H](O)[C@H](O)CO)OC(C(=O)O)=C[C@@H]1N=C(N)N,inactive,inactive
c1ccc(CNc2nc(NCc3ccccc3)c3ccccc3n2)cc1,11800 nM (active),11800 nM (active)
Cc1cnc(Nc2ccc(CN3CCOCC3)cc2)nc1Nc1cccc(S(=O)(=O)NC(C)(C)C)c1,1180 nM (active),4690 nM (active)
"Cc1c2oc3c(C)ccc(C(=O)NC4C(=O)NC(C(C)C)C(=O)N5CCCC5C(=O)N(C)CC(=O)N(C)C(C(C)C)C(=O)OC4C)c3nc-2c(C(=O)NC2C(=O)NC(C(C)C)C(=O)N3CCCC3C(=O)N(C)CC(=O)N(C)C(C(C)C)C(=O)OC2C)c(N)c1=O (stereo not given) (I: TVP[Sar][NMeV] / II: TVP[Sar][NMeV]; ester I:1-I:C, II:1-II:C; linker I:N-II:N via Actinocin(9to1); configuration not given here)",inactive,inactive
COc1cc2c(cc1O)CCC1C2CC[C@@]2(C)C1CC[C@@H]2O (stereo not given in full),743 nM (active),935 nM (active)
COc1cc(OC)c(C=CS(=O)(=O)Cc2ccc(OC)c(NCC(=O)O)c2)c(OC)c1,93.5 nM (active),132 nM (active)
Cc1ccc([N+](=O)[O-])cc1S(=O)(=O)N(C)N=Cc1cnc2ccc(Br)cn12,6.6 nM (active),23.5 nM (active)
CS[C@H]1SC[C@@H]2C(=O)N(C)[C@H](C(C)C)C(=O)OC[C@H](NC(=O)c3cnc4ccccc4n3)C(=O)N[C@H](C)C(=O)N(C)[C@@H]1C(=O)N(C)[C@H](C(C)C)C(=O)OC[C@H](NC(=O)c1cnc3ccccc3n1)C(=O)N[C@H](C)C(=O)N2C,3.3 nM (active),1.7 nM (active)
C[C@H]1O[C@H](O[C@H]2[C@H](O)[C@@H](O)[C@@H](O[C@H]3[C@H](O)[C@@H](O)C(O)O[C@H]3CO)O[C@H]2CO)[C@H](O)[C@@H](O)[C@H]1N[C@H]1C=C(CO)[C@@H](O)[C@H](O)[C@@H]1O (stereo not given in full),inactive,inactive
CN[C@@H]1C[C@H]2O[C@@](C)([C@H]1OC)n1c3ccccc3c3c4c(c5c6ccccc6n2c5c31)C(=O)N[C@H]4O,264 nM (active),469 nM (active)
Cc1cc(C(=O)NOCCO)c(Nc2ccc(I)cc2F)n(C)c1=O,inactive,inactive
C[C@@H]1[C@H](C)CC[C@]2(C(=O)O)CC[C@]3(C)C(=CC[C@@H]4[C@@]5(C)C[C@@H](O)[C@H](O)[C@@](C)(CO)[C@H]5CC[C@]43C)[C@@H]12,inactive,inactive
CN1CCCN(C(=O)c2cccc(-c3ccc(C=C4C(=O)Nc5ccc(Cl)cc54)o3)c2)CC1,9350 nM (active),10500 nM (active)
